# “And” between values parts separate entries of the source, which are not always exact repeats. Identical values can stand only once. Results filed as inconclusive are left out. Entries that show only a call come without a potency. Some compounds were tested as several samples or in several runs, with calls that do not always agree. The source made the active and inactive calls. Calls follow the shape of the dose curve; as a rule, active = well fitted curve in the direction sought with a large enough effect in the repeat runs; inconclusive = weak or mixed curves; inactive = no such curve, though single readings can be large; an effect the other way counts as inactive or inconclusive.
# System: not listed separately
# Experiment: qHTS assay to identify small molecule antagonists of the estrogen receptor alpha (ER-alpha) signaling pathway using the BG1 cell line - cell viability counter screen (AID 743081);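 also: compound given together with 17beta-estradiol as the ER stimulus; nearly all actives have a fitted effect of over 45% in size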
# Conditions: BG1Luc4E2 viability, CellTiter-Fluor, 22 h; series mostly up to 70.3 µM
# Potency is read from the fitted curve at half-maximal effect.
row,Structure (SMILES),Potency
1,CC(C)N1C(=O)N(c2ccccc2)CSC1=NC(C)(C)C,inactive
2,Clc1ccc(C(c2ccccc2Cl)C(Cl)(Cl)Cl)cc1 (configuration not stated),inactive
3,OC(c1ccc(Cl)cc1)(c1ccc(Cl)cc1)C(Cl)(Cl)Cl,inactive
4,CC(=O)/C=C/c1ccc2c(c1)OCO2,inactive
5,CCCSP(=O)(OCC)SCCC,inactive
6,Oc1ccc2ccc3cccc4ccc1c2c34,inactive
7,C[C@]12CC[C@H]3[C@@H](CCC4=CC(=O)CC[C@@]43C)[C@@H]1CC[C@@H]2O,inactive
8,CCc1nn(C)c(C(=O)NCc2ccc(C(C)(C)C)cc2)c1Cl,30.6 µM (active)
9,CC[C@H](C)[C@H]1O[C@]2(C=C[C@@H]1C)C[C@@H]1C[C@@H](C/C=C(\C)[C@@H](O[C@H]3C[C@H](OC)[C@@H](O[C@H]4C[C@H](OC)[C@@H](O)[C@H](C)O4)[C@H](C)O3)[C@@H](C)/C=C/C=C3\CO[C@@H]4[C@H](O)C(C)=C[C@@H](C(=O)O1)[C@]34O)O2,inactive
10,CCN(CC)C(=S)[S-].CCN(CC)C(=S)[S-].[Zn+2],42.9 µM (active)
11,Cc1cc(SCc2sc(-c3ccc(C(F)(F)F)c(F)c3)nc2C)ccc1OCC(=O)O,inactive
12,O=C(Nc1ccc2[nH]ccc2c1)c1cc2cc(F)ccc2n1Cc1cccc(F)c1,inactive
13,CCCCCCCCc1ccc(O)cc1,inactive
14,CCCCCCCCCCCCCCC(Br)C(=O)O (configuration not stated),inactive
15,CC(=O)[O-].CC(=O)[O-].O.O.[Cd+2],inactive
16,O=S(=O)(c1ccc(Cl)cc1)c1ccc(Cl)cc1,inactive
17,Oc1ccc(C2(c3ccc(O)cc3)CCCCC2)cc1,inactive
18,Oc1cc(Cl)c(Cl)c(Cl)c1,inactive
19,COC12CC[C@@]3(C[C@@H]1C(C)(O)C(C)(C)C)[C@H]1Cc4ccc(O)c5c4[C@@]3(CCN1CC1CC1)[C@H]2O5 (some centres not stated),inactive
20,CS(=O)(=O)c1ccc(C(=O)C2C(=O)CCCC2=O)c([N+](=O)[O-])c1,inactive
21,CC(C)(C)C(O)/C(=C\c1ccc(Cl)cc1Cl)n1cncn1 (configuration not stated),inactive
22,CCCCCCCCCCCCBr,inactive
23,ClC1=C(Cl)[C@]2(Cl)[C@@H]3[C@@H]4C[C@@H]([C@H]5O[C@@H]45)[C@@H]3[C@@]1(Cl)C2(Cl)Cl,inactive
24,C1CCC2CCCCC2C1 (configuration not stated),inactive
25,COc1ccc(N)cc1N,inactive
26,Clc1ccc(COC(Cn2ccnc2)c2ccc(Cl)cc2Cl)cc1 (configuration not stated),inactive
27,N#CCCC(Br)(C#N)CBr (configuration not stated),inactive
28,O=CC(Br)(Br)Br,inactive
29,CCOc1cc(C(C)(C)C)ccc1C1COC(c2c(F)cccc2F)=N1 (configuration not stated),inactive

# Biological target: Aromatase (Homo sapiens) (UniProt P11511)
# Experiment: qHTS assay to identify aromatase inhibitors (AID 743083); also: nearly all actives have a fitted effect of over 55% in size
# Conditions: MCF-7 aro ERE, testosterone-driven ERE luciferase, 24 h; series mostly up to 70.3 µM
# Chain of Aromatase (Homo sapiens) (P11511 whole entry, looked up): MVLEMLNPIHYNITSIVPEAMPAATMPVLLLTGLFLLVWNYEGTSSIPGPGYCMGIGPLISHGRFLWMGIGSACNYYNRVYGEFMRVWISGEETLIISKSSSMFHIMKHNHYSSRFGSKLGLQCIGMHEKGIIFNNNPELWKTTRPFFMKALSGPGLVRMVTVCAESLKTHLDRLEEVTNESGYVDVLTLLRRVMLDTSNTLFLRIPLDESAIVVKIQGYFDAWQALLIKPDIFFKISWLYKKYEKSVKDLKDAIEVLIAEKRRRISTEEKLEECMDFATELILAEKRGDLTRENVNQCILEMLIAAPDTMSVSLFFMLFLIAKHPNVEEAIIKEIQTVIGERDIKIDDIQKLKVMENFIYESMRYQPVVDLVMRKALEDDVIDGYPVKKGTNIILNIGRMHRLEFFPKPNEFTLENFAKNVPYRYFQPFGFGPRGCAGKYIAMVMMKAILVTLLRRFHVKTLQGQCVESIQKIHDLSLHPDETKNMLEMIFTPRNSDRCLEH
row,Structure (SMILES),Potency
1,Clc1ccc(C(c2ccccc2Cl)C(Cl)(Cl)Cl)cc1 (configuration not stated),inactive
2,OC(c1ccc(Cl)cc1)(c1ccc(Cl)cc1)C(Cl)(Cl)Cl,61.1 µM (active)
3,CC(=O)/C=C/c1ccc2c(c1)OCO2,inactive
4,CCCSP(=O)(OCC)SCCC,inactive
5,C[C@]12CC[C@H]3[C@@H](CCC4=CC(=O)CC[C@@]43C)[C@@H]1CC[C@@H]2O,inactive
6,CC(C)(C)c1cc([N+](=O)[O-])cc(C(C)(C)C)c1O,17.2 µM (active)
7,CCc1nn(C)c(C(=O)NCc2ccc(C(C)(C)C)cc2)c1Cl,61.1 µM (active)
8,CC[C@H](C)[C@H]1O[C@]2(C=C[C@@H]1C)C[C@@H]1C[C@@H](C/C=C(\C)[C@@H](O[C@H]3C[C@H](OC)[C@@H](O[C@H]4C[C@H](OC)[C@@H](O)[C@H](C)O4)[C@H](C)O3)[C@@H](C)/C=C/C=C3\CO[C@@H]4[C@H](O)C(C)=C[C@@H](C(=O)O1)[C@]34O)O2,inactive and 14.4 µM (active)
9,CCN(CC)C(=S)[S-].CCN(CC)C(=S)[S-].[Zn+2],0.096 µM (active)
10,O=C(CCl)Nc1ccccc1,43.3 µM (active)
11,O=C(CCl)C(Cl)Cl,8.71 µM (active)
12,CCCCCCCCc1ccc(O)cc1,31.7 µM (active)
13,CCCCCCCCCCCCCCC(Br)C(=O)O (configuration not stated),inactive
14,O=c1ssc(Cl)c1Cl,15.4 µM (active)
15,Oc1ccc(C2(c3ccc(O)cc3)CCCCC2)cc1,51.6 µM (active)
16,COC12CC[C@@]3(C[C@@H]1C(C)(O)C(C)(C)C)[C@H]1Cc4ccc(O)c5c4[C@@]3(CCN1CC1CC1)[C@H]2O5 (some centres not stated),19.2 µM (active)
17,CS(=O)(=O)c1ccc(C(=O)C2C(=O)CCCC2=O)c([N+](=O)[O-])c1,inactive
18,CC(C)(C)C(O)/C(=C\c1ccc(Cl)cc1Cl)n1cncn1 (configuration not stated),58.7 µM (active)
19,C=CC(=O)OCCCCOC(=O)C=C,43.3 µM (active)
20,ClC1=C(Cl)[C@]2(Cl)[C@@H]3[C@@H]4C[C@@H]([C@H]5O[C@@H]45)[C@@H]3[C@@]1(Cl)C2(Cl)Cl,34.4 µM (active)
21,C1CCC2CCCCC2C1 (configuration not stated),inactive
22,COc1ccc(N)cc1N,12.6 µM (active) and 33 µM (active)
23,CC(C)C1CCC(Cc2ccc(Cl)cc2)C1(O)Cn1cncn1 (configuration not stated),2.41 µM (active)
24,Clc1ccc(COC(Cn2ccnc2)c2ccc(Cl)cc2Cl)cc1 (configuration not stated),531 nM (active) and 255 nM (active) and 68.3 nM (active)
25,N#CCCC(Br)(C#N)CBr (configuration not stated),24.3 µM (active)
26,CCOCCOC(C)=O,inactive
27,O=CC(Br)(Br)Br,10.8 µM (active)
28,CCOc1cc(C(C)(C)C)ccc1C1COC(c2c(F)cccc2F)=N1 (configuration not stated),41.6 µM (active)
